Out of some 360,000 compounds screened, about 1,500 (0.42%) were called active. The sample holds actives, similar compounds and a random draw of the others, so the mix is not that of the screen. A number with no mark means an inactive call. Cut-off read from the data, not from the text of the source: active = inhibition above about 8.5%; inactive = the rest.
What follows are compounds tested on HIV-1 gp120 / PG9 antibody interaction (assay: binders of HIV-1 gp120 antibody PG9, primary screen, biochemical, TR-FRET (AID 624416)). Conditions: TR-FRET gp120-PG9 antibody binding; at 6.7 µM; hits give high values.

Row | Compound | inhibition
1 | COCCCNc1nc2c(-c3cccc(C(F)(F)F)c3)nnn2c2ccccc12 | 0.39%
2 | COC(=O)C1=C(C(=O)OC)C2C=C(C(C)C)C1C(=O)C2(C)O (stereo not given) | -0.26%
3 | N#Cc1ccccc1NC(=O)c1cccc(COc2ccc(Cl)cc2Cl)c1 | 19.9% (active)
4 | COc1ccc(C(=O)COC(=O)C(O)c2ccccc2)c(OC)c1 (stereo not given) | -2.12%
5 | O=C(N=C1SC2CS(=O)(=O)CC2N1c1ccccc1)c1ccccc1 (stereo not given) | -0.55%
6 | CC(C)N(c1ccccc1)c1ncnc(NCCC(=O)O)c1[N+](=O)[O-] | -1.67%
7 | Cc1ccc(N)cc1CN1CCN(c2ncc(Cc3ccccc3)cn2)CC1 | -3.21%
8 | CC(C)OCCCNC(=O)c1cc(Sc2ccc(F)cc2)nc2ccccc12 | 17.2% (active)
9 | COc1ccccc1-c1ccc([C@@H]2C[C@H]3[C@H](CON3C)CN2S(=O)(=O)c2cc(Cl)cc(Cl)c2)cc1 | -0.23%
10 | COc1cccc(-n2c(SCC(=O)c3c[nH]c4ccccc34)nc3ccccc3c2=O)c1 | 35.5% (active)
11 | CSc1ccc(Oc2cccc3c2S(=O)(=O)N([C@H](C)c2ccccc2)C[C@@H](COCc2ccccc2)O3)cc1C | -0.66%
12 | COc1ccc(-c2ccc3c(n2)CCCN3S(=O)(=O)c2ccc(C)cc2)cc1 | -0.15%
13 | COc1ccccc1Cc1c(-c2ccc(F)cc2)nc2ccc(C)cn12 | 1.73%
14 | C[C@H](CO)N1C[C@H](C)[C@@H](CN(C)C(=O)Nc2ccccc2F)OCc2cn(nn2)CCCC1=O | 0.59%
15 | Cn1c(=S)sc2ccc3ccccc3c21 | 14.2% (active)
16 | CC(C)CNc1cccc2c1S(=O)(=O)N[C@H](C)CO2 | -0.69%
17 | Nc1ccn([C@@H]2O[C@H](C(=O)N[C@H]3CCCCNC3=O)[C@@H](O)[C@H]2O)c(=O)n1 | -0.25%
18 | Cc1nnc(OCC(=O)NCCC2=CCCCC2)c2ccccc12 | -0.11%
19 | CCCCNc1cccc2c1S(=O)(=O)N[C@@H](C)CO2 | -0.83%
20 | COc1cccc(NC(=O)N(C)C[C@@H]2OCc3cn(nn3)CCCC(=O)N([C@@H](C)CO)C[C@H]2C)c1 | 0.85%

Row | Compound | inhibition
21 | COC(=O)C1=C(C)N(Cc2cccc(C(F)(F)F)c2)C(=NCc2ccccc2)NC1c1ccc(Cl)cc1 (stereo not given) | -1.36%
22 | CCCCCCCCN1C(=O)[C@@H](CC(=O)NCc2ccccc2)C[C@@]2(C(=O)OC)C1=C[C@H](C(C)(C)C)O[C@@H]2C | -0.73%
23 | COc1cccc(-n2c(SCC(=O)NC3CCCCC3)nc3n[nH]c(C)c3c2=N)c1 | 0.99%
24 | CCOC(=O)/C=C/c1ccccc1O | 0.44%
25 | CCc1cccc(NC(=O)C2CCCN(S(=O)(=O)c3ccc4[nH]c(=O)ccc4c3)C2)c1 (stereo not given) | 0.8%
26 | CCN(CC)S(=O)(=O)c1ccc2[nH]cc(C(=O)NCCc3ccccc3)c(=O)c2c1 | -0.32%
27 | NS(=O)(=O)c1ccc2nc(NC(=O)CS(=O)(=O)c3ccc(F)cc3)sc2c1 | -0.8%
28 | O=C(NN=Cc1ccco1)C(=O)Nc1ccc(Cl)c([N+](=O)[O-])c1 | -2.26%
29 | Cc1nc(N2CCN(c3ccccn3)CC2)c2c(C)c(C(=O)Nc3ccc(F)c(Cl)c3)sc2n1 | -0.31%
30 | COc1cc(NC(=O)c2ccc(-c3csc(C)n3)cc2)c(OC)cc1Cl | -0.71%
31 | FC(F)(F)c1nc(-c2ccccc2)ncc1-c1nnnn1-c1ccccc1 | -0.69%
32 | Clc1cccc2c1C1CC2CCN1Cc1ccccc1 (stereo not given) | -1.15%
33 | CCn1c(SCC(=O)Nc2cc(C)ccc2C)nnc1-c1cnccn1 | 1.97%
34 | CSc1nc2c(c(=O)[nH]1)C(c1cccc(Cl)c1Cl)CC(=O)N2 (stereo not given) | -0.61%
35 | CCOc1cc2ccccc2cc1C(=O)Nc1ccccn1 | 12.2% (active)
36 | CCN(CC)S(=O)(=O)c1cc(C(=O)Nc2ccccn2)ccc1C | -1.5%
37 | O=C(C(=O)N1CCC(CNC(=O)c2cccnc2Cl)CC1)c1cccs1 | -0.43%
38 | N#Cc1cccc(C(=O)NCC2CCN(C(=O)C(=O)c3cc4ccccc4o3)CC2)c1 | -0.57%
39 | O=C(C(=O)N1CCC(CNS(=O)(=O)Cc2ccccc2)CC1)c1cc2ccccc2o1 | 0.63%
40 | COC(=O)C1=C(C)N(Cc2cccc(C(F)(F)F)c2)C(=NCc2cccc(C(F)(F)F)c2)NC1c1ccccc1C(F)(F)F (stereo not given) | -0.87%

Reference: PubChem BioAssay AID624416 (The Scripps Research Institute Molecular Screening Center, 2012)
